# Screening results as filed in PubChem.
# Only some compounds are listed: those with a hit (about 11% of all), similar ones and a draw of the others.
# Pf growth 96h: P. falciparum growth inhibition at 96 hour, primary screen for plastid delayed-death inhibitors | 6.9% of 320,000 active | Potency, µM (series often up to 28.7 µM), for inactives: top-dose activity change, negative = inhibition, usual class: inhibitors | P. falciparum luciferase reporter growth, 96 h
#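 Cell-based qHTS: luciferase-tagged P. falciparum in erythrocytes (2% hematocrit, 0.05% parasitemia final) incubated with compounds for 96 hours, 37 C, 5% CO2; luciferase detection reagent then added and luminescence measured.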
# AMA1-RON2 inh: inhibitors of Plasmodium falciparum AMA1-RON2 interaction; Potency, µM (top dose mostly 58.2 µM), inactives show at the top dose activity change, negative = inhibition, usual class: inhibitors; AlphaScreen AMA1-biotinylated RON2 peptide binding; AID 720542; 0.2% of 360,000 active;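 further: 0% = vehicle wells and -100% = peptide control; nearly all actives have a fitted effect of over 45% in size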
#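 AMA1 (3D7) with his tag at 25 nM final met compounds first, then biotinylated RON2 peptide at 25 nM; detection used donor plus acceptor beads, 10 µg/mL apiece, read by AlphaScreen after 30 min at room temperature.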
# HCV inh: inhibitors of hepatitis C virus infection; Huh7.5.1 HCVcc-Cre infection, luciferase reporter, 44 h; Potency, µM (doses to about 41.8 µM), for inactives: at the top dose activity change, negative = inhibition, usual class: inhibitors; 3.4% of 340,000 active; AID 651820
#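 After 44 h co-culture of compound, cells and HCVcc-Cre (~0.5 moi), substrate is added for 15 min at room temperature and luciferase measured over 15 sec. Cells were seeded at 1,000/well and pre-cultured 4 h.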
# Pf growth 48h: P. falciparum growth inhibition at 48 hours (one generation); P. falciparum luciferase growth in erythrocytes, 48 h; Potency, µM (titrated, usually from 28.7 µM), for the others: at the top dose activity change, negative = inhibition, actives largely listed as inhibitors; 5.9% of 310,000 active; AID 504832
#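 A one-generation exposure of luciferase-tagged malaria parasites in RPMI 1640/Albumax erythrocyte culture, 37 C and 5% CO2. Inhibition is inferred from decreased luminescence after adding detection reagent.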
# * hit, by the source's call; ? = inconclusive; . = not tested or not shown; [ ] = remark or other dose. The call rests on the fitted dose curve; in most records, active means well fitted curve in the direction sought with a large enough effect; inconclusive means small, poorly fitted or top-dose-only effect, or another doubt; inactive means no such curve, though single readings can be large; an effect the other way counts as inactive or inconclusive. Unless noted, on the % scale 0 is the no-effect control and ±100 the full control effect; potency means the concentration at half of the fitted maximal effect.
SMILES,Pf growth 96h,AMA1-RON2 inh,HCV inh,Pf growth 48h
CCCNC(=O)C1(CC2CC(c3ccccc3)=NO2)CCN(C(=O)C2(C)CC2)CC1 (centres undefined),.,-5%,10%,.
C/C=C(\C)C(=O)NCCN1C2=NC[C@@H](C)N2C[C@@H]1Cc1ccc(OC)cc1,69%,11%,23%,47%
COc1ccc(NC2CCCN(C(=O)c3cccc(C)n3)C2)cc1OC (centres undefined),?,-7%,?,17%
CCc1c(C)nc2c(C#N)c(C)[nH]n2c1=O,5.2µM*,-11%,15%,28%
O=C(O)CCS(=O)(=O)c1cc(Br)cc2c1N(C(=O)C1CC1)CC2,?,?,26%,?
COc1ccc2c(c1)[nH]c1c(N3CCN(Cc4ccc5c(c4)OCO5)CC3)ncnc12,?,-24%,?,2.6µM*
COc1ccc(/C=N/NC(=O)CNS(=O)(=O)c2ccccc2)cc1,?,-1%[11.6 µM],-1%,-22%
Cc1nc(-c2cccc(S(=O)(=O)N3CCOCC3)c2)cs1,72%,-4%,-18%,13µM*
COc1ccc(NS(=O)(=O)c2ccc(C)c(C(=O)NCCCn3ccnc3)c2)cc1,.,-6%,.,.
CCCOc1ccccc1C1C(C(=O)OC)=CN(C(C)C)C=C1C(=O)OC,.,61%,-18%,13µM*
CC(C)c1nc(SCC(=O)Nc2ccc(N(C)C)cc2)c2ccccc2n1,27%,?,?,12µM*
CN1C(=O)CCS(=O)(=O)C1c1ccc(Cl)c(Cl)c1 (centres undefined),.,2%,.,.
C=CCOC(=O)C1=C[C@H](c2cn(C(C)=O)c3ccccc23)[C@@H](CCCO)[C@H](OCC)O1,12µM*,-4%,3%,?
Cc1nnc(SCC(=O)N2CCCCC2)s1,.,7%,?,27%
OCC[C@@H]1C[C@H](O)[C@@H](O)[C@]2(CCc3ccccc3CO2)O1,2%,-4%,15%,10%
CCn1c(SCC(=O)Nc2ccccc2)nc2nc3c(cc2c1=O)COC(C)(C)C3,?,-2%,?,?
Cc1cn([C@H]2C[C@H](O)[C@@H](CCC(=O)NC(c3ccccc3)c3ccccc3)O2)c(=O)[nH]c1=O,.,-1%,-7%,.
CC[C@]12c3[nH]c4ccc(Cl)cc4c3CCN1C(=O)[C@@H](CC(=O)NC/C=C(\C)CCC=C(C)C)C[C@@H]2C(=O)N1CCN(C(=O)C2CC2)CC1,.,-28%,22µM*,.
CCN(CC)S(=O)(=O)c1ccc(N2CCOCC2)c(NC(=O)c2sccc2C)c1,.,-14%,?,.
Clc1ccc2nc(C3CCN(Cc4nnnn4C4CCCCC4)CC3)[nH]c2c1,-23%,-2%,-6%,12µM*
O=C(NCC1CCCO1)C(=O)N/N=C/c1ccc(O)c(Cl)c1 (centres undefined),4.1µM*,9%,19%,-2%
COc1cccc(C(=O)OCC(=O)NCCCc2ccccc2)c1,18%,6%,11%,.
COCCC(=O)N1CCC(Oc2ccc(C(=O)N3CCCCC3CCO)cc2)CC1 (centres undefined),4.7µM*,9%,1%,-21%
Cc1ccc(S(=O)(=O)N(C)Cc2ccc(-c3nnco3)cc2)cc1,53%,1%,9%,34%
CCc1ccc(NC(=O)CSc2nnnn2C)cc1,15%,0%,-2%,141%
SMILES,Pf growth 96h,AMA1-RON2 inh,HCV inh,Pf growth 48h
CC(C)=CCN1CCN(Cc2c[nH]c3ccccc23)CC1CCO (centres undefined),2.9µM*,9%,-1%,0%
COC(=O)C1=CN(c2ccc(C)cc2)C(N)=C(C#N)C1c1ccccc1F (centres undefined),.,7%,.,.
CCCCCCn1c(=O)n2n(c1=O)C[C@]1(OC(=O)NC3CCCC3)CN(S(=O)(=O)c3ccc(C)cc3)C[C@]1(O)C2,.,-3%,.,.
Cc1ccc(S(=O)(=O)N(CCCO)CC(O)CON=C2c3ccccc3-c3ccccc32)cc1 (centres undefined),9.3µM*,0%,10µM*,?
COc1ccc(NS(=O)(=O)c2ccc3ccccc3c2)c2ncccc12,11%,87%,?,2.9µM*
O=C(NCCc1cccc(F)c1)/C(=C/c1cccnc1)NC(=O)c1ccccc1,?,-3%,-25%,14%
O=C(CCCCn1c(=O)c2ccccc2n(Cc2ccccc2F)c1=O)NC1CCN(Cc2ccccc2)CC1,-42%,-7%,-26%,?
Cc1ccc(C2=NN3C(=O)c4ccccc4C3C2)cc1 (centres undefined),8.3µM*,-11%,-12%,?
Cc1ccccc1NC(=O)COc1nsnc1N1CCOCC1,22%,2%,8%,-10%
Cc1ccc(NC(=O)C(C)N2C(=O)c3ccccc3C2=O)cc1S(=O)(=O)N1CCOCC1 (centres undefined),-4%,7%,11%,6%
CCC(=O)N(CCC1(c2ccccc2OC)CCOC(C(C)C)C1)Cc1ccco1 (centres undefined),10µM*,-20%,-20%,10µM*
COc1ccc2c(c1)C(=NNc1ccc(C(=O)O)cc1)c1cc(OC)ccc1-2,35%,-1%,14µM*,?
CCOc1cccc2cc(C(=O)NCc3ccc(OC)cc3)c(=N)oc12,10µM*,-10%,5%,?
O=C(CCC(=O)c1cccs1)NCc1cccc(Cl)c1,21%,5%,-2%,9%
Cn1cc(Cl)c(C(=O)N/N=C/c2ccc(OS(=O)(=O)c3ccccc3)cc2)n1,9.3µM*,9%,?,?
CCOc1ccc(NC(=O)CN(C)C(=O)CCCc2nc3ccccc3c(=O)[nH]2)cc1OCC,20%,-7%,-2%,-12%
C=CCN(c1ccccc1)S(=O)(=O)c1cccc(C(=O)Nc2ccc(N3CCOCC3)cc2)c1,?,?,7.1µM*,2%
c1ccc(C2Nc3ccccc3Oc3ccccc32)cc1 (centres undefined),5.2µM*,-6%,?,10µM*
CCN1C(=O)[C@H]2[C@@H](c3ccc(C)cc3)N[C@]3(CCCN(Cc4ccc(Cl)cc4)C3=O)[C@H]2C1=O,.,3%,.,.
Cc1ccc(C)c(N2CCN(S(=O)(=O)c3ccc4c(c3)CCC(=O)N4)CC2)c1,0%,.,.,41%
Cc1onc(-c2ccccc2)c1C(=O)c1c[nH]c(C(=O)NCc2ccccn2)c1,?,54%,10µM*,181%
CC(=C/C(=O)O)/C=C/c1ccco1,?,3%[2.32 µM],3%,?
CCOc1ccc(-c2nnn(CC(=O)NCc3ccc(F)cc3)n2)cc1OCC,?,-1%,-5%,2%
CCN(CC(=O)N1CCCCCC1)S(=O)(=O)c1ccc(Cl)cc1,19%,-5%,12%,?
CNC(=O)COc1ccc(Nc2nnc(-c3ccc(C)c(S(N)(=O)=O)c3)c3ccccc23)cc1,-9%,5%,21%,?
CCC1=C(OC(=O)N(CC)CC)N2C(=O)OC(=NCCOC)[C@]2(Cc2ccccc2)[C@H]2C1=CC[C@H]1C(=O)N(CC(=O)OC)C(=O)[C@H]12,?,-8%,16%,9.3µM*
CCN(CC)S(=O)(=O)c1ccc(C)c(NCC(=O)Nc2ccc(C#N)c(Cl)c2)c1,5.2µM*,-4%,13µM*,?
